Assay outcomes (PubChem BioAssay)
SENP8 block-1 = blocks human SENP8 cleavage of Nedd8 substrate; Q96LD8; 360,000 tested, 0.64% active; inhibition, % at 20 µM; AID 602440; recombinant SENP8, Nedd8 substrate fluorescence; in the data active = inhibition mostly above about 40%, no sharp cut-off; inactive = mostly below about 27%
Platelet DG rel = platelet dense granule release activity; human platelet-rich plasma, SFLLRN dense granule ATP release, luminescence; inhibition, %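 (compounds screened at 7.5 µM in platelet-rich plasma)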; 300,000 tested, 0.22% active;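 active = mean replicate score, as percent of positive control, at or above 50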
SENP6 block = inhibitors of human SENP6 protease; Q9GZR1; 330,000 tested, 1.8% active; Recombinant SENP6 catalytic domain, aminoluciferin luminescence; inhibition, % at 10 µM;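 active = inhibition above about 50% at the single tested dose, limit read from the data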
Target sequence (Q9GZR1 628-1112 limits assumed): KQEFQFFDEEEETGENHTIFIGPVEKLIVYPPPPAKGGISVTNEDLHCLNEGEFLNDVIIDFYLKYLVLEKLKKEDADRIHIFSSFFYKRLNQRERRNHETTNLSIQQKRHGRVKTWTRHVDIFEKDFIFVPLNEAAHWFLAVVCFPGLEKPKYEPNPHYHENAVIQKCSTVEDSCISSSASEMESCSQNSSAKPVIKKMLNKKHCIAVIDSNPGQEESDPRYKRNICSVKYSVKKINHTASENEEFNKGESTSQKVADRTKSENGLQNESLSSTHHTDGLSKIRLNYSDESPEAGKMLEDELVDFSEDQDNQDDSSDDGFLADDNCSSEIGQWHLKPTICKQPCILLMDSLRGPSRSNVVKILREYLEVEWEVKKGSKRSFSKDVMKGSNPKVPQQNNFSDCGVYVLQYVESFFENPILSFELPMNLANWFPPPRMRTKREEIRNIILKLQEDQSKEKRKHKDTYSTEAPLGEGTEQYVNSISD
HSP90 refold inh = HSP90 refolding inhibition in rabbit reticulocyte lysate. 290,000 tested, 0.91% active. luciferase refolding luminescence, 3 h. inhibition, % at 5.6 µM;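 active = inhibition above the screen-wide mean plus 3 SD, computed separately per campaign, cut at about 16% in these data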;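 also: inhibitors lower the luminescence because luciferase stays unfolded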
SENP7 block = inhibitors of human SENP7 protease; inhibition, % at 5 µM; recombinant SENP7, Z-RLRGG-aminoluciferin luminescence, 40 min; 330,000 tested, 1.5% active;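 active = inhibition above about 50% at the single test dose, limit read from the data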
SENP8 block-2 = inhibitors of human SENP8 protease. inhibition, % at 10 µM. 330,000 tested, 1.2% active. purified SENP8, Z-RLRGG-aminoluciferin cleavage, luminescence; in the data active = inhibition above about 50%
SENP8 conf = confirmation of human SENP8 protease inhibitors. inhibition, % at 12.5 µM. AID 488912. 6,200 tested, 40% active. Recombinant SENP8, Z-RLRGG-aminoluciferin luminescence, 60 min. shares compounds with SENP7 block;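 active = mean inhibition across replicates above about 50%, limit read from the data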
SENP6 confirm = confirmation of human SENP6 protease inhibitors; shares compounds with SENP7 block; recombinant SENP6, Z-RLRGG-aminoluciferin luminescence; inhibition, % at 12.5 µM; 6,200 tested, 58% active
SENP7 conf = confirmation of human SENP7 protease inhibitors | shares compounds with SENP7 block | recombinant SENP7, Z-RLRGG-aminoluciferin luminescence, 40 min | inhibition, % at 12.5 µM | 6,200 tested, 69% active | AID 488917
Casp3 SENP sel = selectivity test for SENP inhibitors: human caspase-3 inhibition; shares compounds with SENP7 block; purified caspase-3, Z-DEVD-aminoluciferin luminescence, 60 min; 6,200 tested, 60% active; AID 488918; inhibition, % at 12.5 µM;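 active = mean inhibition above about 50%, limit read from the data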
SENP luc ctr = counter-screen for SENP inhibitors: luminescence interference; AID 488919; Pre-incubated SENP8/Z-RLRGG-aminoluciferin, luciferase luminescence interference; shares compounds with SENP7 block; 6,200 tested, 39% active; inhibition, % at 12.5 µM;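 active = mean inhibition above about 50% when retested at one dose, limit read from the data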
Of the large screens only hits and unclear results are named; the others gave an inactive call (follow-up assays come after a bar, where shown). Most compounds without a hit are left out; they make up all but 2.8% or so of the library.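 The calls were made as follows, unless noted: active = mean inhibition above about 50% in the one-dose retest (limit read from the data); inactive = the rest.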

Cc1ccc(C(O)C(=O)c2ccco2)cc1 (stereo not given)	SENP7 block 74.8 (no result: HSP90 refold inh) | SENP8 conf inactive | SENP6 confirm inactive | SENP7 conf inactive | Casp3 SENP sel inactive | SENP luc ctr inactive
Cc1ccc(C(NC(N)=O)c2ccccc2)cc1 (stereo not given)	SENP7 block 54 | SENP8 conf inactive | SENP6 confirm inactive | SENP7 conf inactive | Casp3 SENP sel inactive | SENP luc ctr inactive
O=[N+]([O-])c1ccc2nc(-c3ccncc3)[nH]c2c1	SENP6 block 78, SENP7 block 51, SENP8 block-2 64 | SENP8 conf inactive | SENP6 confirm 60 | SENP7 conf 88 | Casp3 SENP sel 86 | SENP luc ctr 74
Cc1c(Cc2ccccc2)c(=O)n2c([nH]c3ccccc32)c1C#N	SENP6 block 52 | SENP8 conf inactive | SENP6 confirm inactive | SENP7 conf inactive | Casp3 SENP sel inactive | SENP luc ctr inactive
COc1cc(OC)cc(C(=O)N=c2sc3ccccc3n2C)c1	SENP7 block 51 | SENP8 conf inactive | SENP6 confirm inactive | SENP7 conf inactive | Casp3 SENP sel inactive | SENP luc ctr inactive
O=C(CN1C(=O)NC2(CCOc3ccccc32)C1=O)N1CCCCC1 (stereo not given)	none (no result: Platelet DG rel, HSP90 refold inh)
Cc1ccnc(NC(=O)c2cc3ccccc3oc2=O)c1	SENP6 block 72.2, SENP7 block 95.1, SENP8 block-2 82.3 | SENP8 conf inactive | SENP6 confirm inactive | SENP7 conf inactive | Casp3 SENP sel 55.2 | SENP luc ctr inactive
Cc1ccccc1NC(=O)CN1CCN(Cc2ccccc2)CC1	none
Cc1nc(NCc2ccco2)c2c(C)c(C)sc2n1	none
C/C(=N/OC(=O)c1ccccc1)c1oc(C)nc1C	SENP6 block 62, SENP7 block 78 | SENP8 conf 67 | SENP6 confirm 67 | SENP7 conf 90 | Casp3 SENP sel 87 | SENP luc ctr 52
CC(C)COC(=O)c1ccc2c(c1O)C(=O)c1ccccc1C2=O	SENP6 block 81, SENP7 block 93 | SENP8 conf 85 | SENP6 confirm 88 | SENP7 conf 95 | Casp3 SENP sel 59 | SENP luc ctr 52
O=c1cc(/C=C/c2ccccc2)oc2ccccc12	SENP6 block 62.3, SENP8 block-2 55.3 | SENP8 conf inactive | SENP6 confirm 77.8 | SENP7 conf 93.2 | Casp3 SENP sel 64.3 | SENP luc ctr 72.9
COc1ccc(C)cc1NC(=O)C1CCCN(S(=O)(=O)c2cccnc2)C1 (stereo not given)	SENP8 block-2 60.0 | SENP8 conf inactive | SENP6 confirm inactive | SENP7 conf inactive | Casp3 SENP sel inactive | SENP luc ctr inactive
COc1ccc(OCc2nc3ccccc3[nH]2)cc1	SENP6 block 72, SENP8 block-2 72 | SENP8 conf inactive | SENP6 confirm 76 | SENP7 conf 94 | Casp3 SENP sel 90 | SENP luc ctr 80
C=CCN=c1scc(-c2ccc(F)cc2)n1/N=C/c1ccccn1	none
Cc1ccc(/C(N)=N/OC(=O)c2cccs2)cc1	SENP6 block 73, SENP7 block 67, SENP8 block-2 68 | SENP8 conf 58 | SENP6 confirm 65 | SENP7 conf 91 | Casp3 SENP sel 73 | SENP luc ctr 60
O=C1c2ccccc2C(=O)N1CCCCN(C(=O)c1ccco1)c1ccc(Cl)cc1	none
CCOC(=O)C1CCN(Cc2ccc(OC)c(OCc3ccccc3)c2)CC1	none
COC(=O)Cc1c(C)nc2nc(-c3ccc(Cl)cc3)[nH]n2c1=O	none
Oc1cccc2ccc(/C=C/c3ccccc3Cl)nc12	SENP6 block 99, SENP7 block 84, SENP8 block-2 88 | SENP8 conf 83 | SENP6 confirm 90 | SENP7 conf 67 | Casp3 SENP sel 86 | SENP luc ctr inactive
O=C1/C(=C/c2ccc([N+](=O)[O-])cc2)Oc2cc(O)ccc21	SENP6 block 70, SENP7 block 63, SENP8 block-2 57 | SENP8 conf inactive | SENP6 confirm inactive | SENP7 conf 51 | Casp3 SENP sel inactive | SENP luc ctr 53
Cc1cc(/C(N)=N/OC(=O)Nc2ccc(Cl)cc2)no1	none
CCCc1nc2c(Cl)cc(C(F)(F)F)cn2c1Cc1ccc(OC)cc1C	none (no result: Platelet DG rel, SENP6 block, HSP90 refold inh, SENP7 block, SENP8 block-2)
COc1ccc(Nc2c(CCc3ccccc3)nc3nc(C)cc(C)n23)cc1	none (no result: Platelet DG rel, SENP6 block, HSP90 refold inh, SENP7 block, SENP8 block-2)
O=C(c1ccc2ccccc2c1)C1CCCN(C(=O)c2noc3c2CCCC3)C1 (stereo not given)	none
O=C(O)c1ccc(-c2nc(-c3ccccc3Cl)cs2)cc1	SENP6 block 98, SENP7 block 94, SENP8 block-2 95 | SENP8 conf 98 | SENP6 confirm 99 | SENP7 conf 102 | Casp3 SENP sel 97 | SENP luc ctr 93
CCOC(=O)c1ccc[n+](CC(=O)c2ccc(NC(=O)c3ccccc3)cc2)c1	none
Cc1ccc(C(=O)Nc2nc3c(s2)CCCC3)o1	SENP6 block 94.1, SENP7 block 92.8, SENP8 block-2 81.7 | SENP8 conf inactive | SENP6 confirm 89.6 | SENP7 conf 100.0 | Casp3 SENP sel 93.1 | SENP luc ctr inactive
CCOc1ccc(CCNC(=O)CN(C)S(=O)(=O)c2cccs2)cc1OCC	none (no result: HSP90 refold inh)
COc1cccc(-c2nnc(-c3ccco3)o2)c1	SENP6 block 67, SENP7 block 55 | SENP8 conf 58 | SENP6 confirm 56 | SENP7 conf 87 | Casp3 SENP sel 80 | SENP luc ctr 65
COc1cccc(-n2cc(-c3ccc(F)cc3)[nH]c2=S)c1	SENP6 block 66.7, SENP7 block 77.1 | SENP8 conf inactive | SENP6 confirm inactive | SENP7 conf inactive | Casp3 SENP sel inactive | SENP luc ctr inactive
COc1ccc(/C=C(\C#N)C(=O)OCC(=O)Nc2ccc(-c3nc4ccc(C)cc4s3)cc2)cc1	SENP7 block 53.2 | SENP8 conf inactive | SENP6 confirm inactive | SENP7 conf inactive | Casp3 SENP sel inactive | SENP luc ctr 54.2
Cc1ccc(S(=O)(=O)NCCC(=O)NC2CC2)cc1	none
S=C1SCCCN1Cc1ccc(Cl)cc1	none (no result: Platelet DG rel, SENP6 block, HSP90 refold inh, SENP7 block, SENP8 block-2)
N#Cc1c(C(F)(F)F)cc(=O)n2c1[nH]c1ccccc12	SENP6 block 83.0, SENP8 block-2 71.2 | SENP8 conf inactive | SENP6 confirm 75.3 | SENP7 conf 91.4 | Casp3 SENP sel 78.9 | SENP luc ctr 76.5
